Screening data as filed in PubChem BioAssay.
D1 ag: agonists of human D1 dopamine receptor | P21728 | HEK293 T-REx D1 cells, calcium flux, agonist mode | activation, % at 2 µM | 360,000 compounds, 1% hits
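Inducible HEK293 T-REx D1 cells, force-coupled to calcium signalling, were plated at 4000 cells/well with tetracycline and held overnight at 30 C. After no-wash calcium dye loading, compound-evoked calcium rise over 180 s flagged agonists.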
D1 antagonist: human D1 dopamine receptor antagonism | P21728 | HEK293 TREx D1 cells, calcium flux, dopamine EC80; hits give low values | activity change, negative = inhibition, % at 10 µM | 360,000 compounds, 3.2% hits | AID 504652; in the data active = activity change below about -30%
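Tetracycline-induced HEK293 T-REx cells with force-coupled D1 receptor were loaded with a no-wash calcium dye. Compound was added after a 10 s baseline and read kinetically for 180 s; EC80 dopamine was then added and calcium flux followed another 180 s.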
D1 potentiator: enhances dopamine response at the human D1 receptor; HEK293 TREx D1 cells, calcium flux, dopamine EC20 potentiation; potentiation, % at 10 µM; 360,000 compounds, 0.036% hits; AID 504651; in the data active = potentiation above about 30%
TRHR ag: TRH receptor (human) agonism; P34981; activation, % at 2 µM; 360,000 compounds, 0.18% hits; TRHR cells, calcium flux fluo-8, FDSS agonist mode
Target sequence (P34981 whole entry, looked up): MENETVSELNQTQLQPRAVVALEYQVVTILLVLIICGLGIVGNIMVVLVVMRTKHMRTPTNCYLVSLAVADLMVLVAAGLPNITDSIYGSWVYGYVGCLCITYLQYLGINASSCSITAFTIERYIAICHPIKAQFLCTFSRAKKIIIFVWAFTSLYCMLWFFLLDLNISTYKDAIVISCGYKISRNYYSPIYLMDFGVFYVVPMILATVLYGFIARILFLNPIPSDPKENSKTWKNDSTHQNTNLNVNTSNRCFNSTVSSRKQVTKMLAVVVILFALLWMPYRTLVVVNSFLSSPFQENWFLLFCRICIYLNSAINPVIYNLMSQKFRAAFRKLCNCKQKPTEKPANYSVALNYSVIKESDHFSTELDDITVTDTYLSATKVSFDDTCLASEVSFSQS
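Read-out: compound-evoked intracellular calcium rise in TRHR cells, fluo-8 dye, kinetic FDSS fluorescence at 1 s/cycle following a 10-cycle baseline. Cells cultured overnight before dye loading (30 min–1.5 h, RT).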
TRHR enhancer: TRH receptor (human) allosteric enhancement; enhancement, % at 2 µM; 360,000 compounds, 0.66% hits; TRHR cells, fluo-8 calcium fluorescence, EC20 TRH enhancement; in the data active = enhancement above about 30%
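Enhancer read-out: after compound pinning and an initial kinetic agonist-mode read, an EC20 of TRH (10 nM final) was injected and fluo-8 calcium signal (Ex 480/Em 530) followed at 1 s/cycle for 100 cycles in TRHR-expressing cells.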
Of the large screens only hits and unclear results are named; the others gave an inactive call. The list is not random: actives were taken first. Their share in the collection is about 4.7%. Cut-off read from the data, not from the text of the source, unless noted: active = activation above about 30%; inactive = the rest.

Cc1cccc(NC(=O)c2sc3nc(-c4ccccc4)cn3c2C)n1	none
COc1ccc(-c2cc(C(F)(F)F)nc(SCC(=O)NCc3ccc(F)cc3)n2)cc1	none
COC(=O)CN1C(=S)N(c2ccc(Cl)cc2)C(=O)C1CC(=O)Nc1ccc(F)cc1 (stereo not given)	none
CCOC(=O)c1sc2nc(CSc3ccccc3)nc(N3CCCN(C)CC3)c2c1C	D1 ag 30
c1cnc(N2CCN(c3ncc4c(n3)CCNC4)CC2)nc1	none
CC(C)N(Cc1ccccc1)S(=O)(=O)c1ccc(Cl)nc1	D1 antagonist -41
Cc1ccccc1C(=O)N1CCC(C(=O)OCc2ccccc2Cl)CC1	none
Cc1occc1-c1nnc(SCC(=O)Nc2nc(C(C)(C)C)cs2)o1	D1 ag 31 (no result: D1 antagonist)
O=C(CCN1C(=O)/C(=C/c2cccs2)SC1=S)Nc1ccccn1	D1 ag 45
CC(C)(C)OC(=O)N1CCN(c2ccc(NC(=O)c3ccco3)cc2)CC1	none
O=C(NCc1ccco1)C1CCN(C(=O)c2cc3sccc3n2Cc2ccc(Cl)cc2)CC1	none
COc1ccc(-n2nc3c(c2NC(=O)COc2ccccc2F)CS(=O)(=O)C3)cc1	D1 antagonist -38
CCCCNC(=O)c1ccc2c(SCC(=O)O)c3c(nc2c1)CCCC3	none
O=C(COC(=O)CNS(=O)(=O)c1ccc(Br)cc1Cl)NCCc1ccccc1	D1 antagonist -34
COc1cc(C(=O)Nc2ccccc2SCc2cc(=O)n3nc(C)sc3n2)cc(OC)c1OC	D1 antagonist -50
CCc1ccc(NC(=O)CSCc2nc(N)nc(Nc3ccccc3CC)n2)cc1	D1 antagonist -36
Cc1ccc(CN2CCC(Oc3cccc(C(=O)NCc4cccnc4)c3)CC2)o1	none
CC(C)Oc1ccc(C(CC(=O)NCCCN(C)C)c2ccc(F)cc2)cc1 (stereo not given)	D1 antagonist -37.2
C/C(=N\NC(=O)c1ccco1)c1ccc(C(=O)O)s1	none
CCOc1ccccc1/C=N/NC(=O)Cc1csc(Nc2cccc(C(F)(F)F)c2)n1	none
COc1ccc(-n2nc(C(=O)NCC(=O)Nc3cccc(Cl)c3)c3ccccc3c2=O)cc1OC	none
COc1ccccc1NS(=O)(=O)c1cccc(C(=O)NNC(=O)c2ccc(=O)[nH]c2)c1	D1 antagonist -32 (no result: D1 potentiator)
O=C(Nc1nnc(-c2ccc(Cl)cc2)o1)Nc1ccccc1F	none
COc1ccc(CNC(=O)CSc2ncc(S(=O)(=O)c3ccc(C)c(Cl)c3)c(=O)[nH]2)cc1	none
COCCn1c(CNC(=O)c2cc(OC)c(OC)c(OC)c2)nc2cccnc21	none
Fc1ccc(-n2cc(CNCCc3ccccn3)c(-c3ccccc3Cl)n2)cc1	D1 ag 33.9
CCOc1cccc2cc(-c3nc4ccc(C(=O)O)cc4[nH]3)c(=O)oc12	none
CCCOc1ccc(C(=O)CCC(=O)OCC(=O)Nc2ccc(OCC)cc2)cc1	none
CC(=O)Nc1cccc(OC(=O)COc2ccc(Br)cc2)c1	D1 antagonist -31
O=C(CCCN1C(=O)/C(=C\c2cccs2)SC1=S)Nc1ccc(O)cc1	D1 antagonist -33
CCOC(=O)N1CCC(Nc2c(NCCCOC)c(=O)c2=O)CC1	D1 antagonist -34
COc1cc(C(=S)N2CCN(c3cccc(Cl)c3)CC2)ccc1O	D1 antagonist -31
CCn1c(C)nc2cc(C(=O)OC(C(F)(F)C(F)F)C(F)(F)C(F)F)ccc21	D1 antagonist -37
COC(=O)C1=NN(C(=O)c2ccccc2)C(C)(O)C1 (stereo not given)	none
FC(F)Oc1cccc(NC(=S)N2CCN(c3ccccn3)CC2)c1	D1 antagonist -71.3
CC(=O)c1ccc(N2CCN(C(=O)c3cc4cc5cc(C)ccc5nc4s3)CC2)cc1	TRHR enhancer 49
CCNc1nc(N2CCOCC2)nc(N(c2ccccc2)c2ccccc2)n1	TRHR enhancer 37
COc1cc2[nH]c(C(=O)NCc3ccccc3)cc2c(OC)c1OC	D1 antagonist -36
Cc1ccc(-n2c(SCc3ccccc3)nc3c([nH]c4ccccc43)c2=O)cc1	D1 antagonist -33.4
CCOc1ccc(-c2c(C(=O)N/N=C/c3ccc(Cl)cc3)nnn2-c2nonc2N)cc1	none
Cc1ccc(CNC(=O)c2cc(Sc3ccc(F)cc3F)nc3ccccc23)cc1	none
CCOC(=O)c1cnc(Nc2nc3ccccc3o2)nc1CN1CCN(C)CC1	D1 antagonist -56
